Holding throughout (parameters): scale not given: direction of the effect not stated beside the values
In assay [1] the target is Protein translocase subunit SecA (Escherichia coli (strain K12)) (UniProt P10408). Nature of the assay: Assay to Identify E. coli SecA ATPase Inhibitors. The assay is classed as functional. To be noted: 30 µM.
Assay [2] has as its target T1, Ubiquitin-activating enzyme e1, putative (Leishmania donovani (strain BPK282A1)) (UniProt E9BSI1).
T1 sequence (whole entry): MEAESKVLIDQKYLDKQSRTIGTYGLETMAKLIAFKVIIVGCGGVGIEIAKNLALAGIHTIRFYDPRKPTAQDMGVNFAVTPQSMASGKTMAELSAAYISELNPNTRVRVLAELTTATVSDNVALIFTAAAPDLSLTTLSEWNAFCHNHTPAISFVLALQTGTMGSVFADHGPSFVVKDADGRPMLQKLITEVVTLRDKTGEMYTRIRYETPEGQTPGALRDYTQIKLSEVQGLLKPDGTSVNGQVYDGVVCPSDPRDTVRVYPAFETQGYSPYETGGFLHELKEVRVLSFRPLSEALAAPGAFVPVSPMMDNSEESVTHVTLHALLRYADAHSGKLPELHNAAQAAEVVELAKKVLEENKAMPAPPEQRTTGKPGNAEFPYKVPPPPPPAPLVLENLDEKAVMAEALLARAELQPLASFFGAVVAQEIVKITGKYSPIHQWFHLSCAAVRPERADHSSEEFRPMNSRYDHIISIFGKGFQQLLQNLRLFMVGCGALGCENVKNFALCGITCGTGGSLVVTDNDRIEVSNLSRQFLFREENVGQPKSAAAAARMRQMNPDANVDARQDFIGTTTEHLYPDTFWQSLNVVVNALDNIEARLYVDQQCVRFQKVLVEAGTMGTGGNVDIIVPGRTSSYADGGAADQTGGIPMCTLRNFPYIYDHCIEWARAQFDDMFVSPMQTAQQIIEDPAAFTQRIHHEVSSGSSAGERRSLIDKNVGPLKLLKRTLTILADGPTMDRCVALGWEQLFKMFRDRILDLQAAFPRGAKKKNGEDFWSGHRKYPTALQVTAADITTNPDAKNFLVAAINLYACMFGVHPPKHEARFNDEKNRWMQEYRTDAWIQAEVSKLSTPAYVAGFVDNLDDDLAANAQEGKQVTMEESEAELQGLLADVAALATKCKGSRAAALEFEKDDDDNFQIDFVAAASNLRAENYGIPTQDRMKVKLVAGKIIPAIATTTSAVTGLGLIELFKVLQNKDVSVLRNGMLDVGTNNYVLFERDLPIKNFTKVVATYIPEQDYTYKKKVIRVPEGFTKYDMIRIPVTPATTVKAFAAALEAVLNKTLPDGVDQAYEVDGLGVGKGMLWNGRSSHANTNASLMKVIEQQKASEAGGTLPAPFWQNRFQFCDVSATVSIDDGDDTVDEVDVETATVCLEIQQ
Nature of the assay: Leishmania donovani Ubiquitin Activating Enzyme (LdE1). The assay is classed as functional. To be noted: 30 µM.

For assay [3], the target named is AMP-activated protein kinase, AMPK (Homo sapiens) (UniProt P54646+O43741+P54619+Q9UGJ0+Q9Y478+Q13131+Q9UGI9). Nature of the assay: AMP-dependent Kinase enzyme assay. An in vitro enzyme assay that detects ADP turnover that is directly proportional to AMPK activity. This uses naive AMPK that is activated during the assay with MK-8722. To be noted: 30 µM. The assay is classed as functional.

Assay [4] has as its target Sialic acid-binding Ig-like lectin 9 (Homo sapiens) (UniProt Q9Y336). Nature of the assay: Hs-Siglec9 ALPHAscreen SOP 20170721. Conditions: 10 µM. (In Alpha technology, singlet oxygen from a donor bead excites a nearby acceptor bead.)
A further assay has as its system Trypanosoma cruzi. Nature of the assay: Trypanosoma cruzi phosphomannomutase and mannose-1-phosphate guanylyltransferase assay. To be noted: 10 µM. The assay is classed as functional.
For assay [5], the target named is T2, Arginase-2, mitochondrial (Homo sapiens) (UniProt P78540).
T2 sequence (whole entry): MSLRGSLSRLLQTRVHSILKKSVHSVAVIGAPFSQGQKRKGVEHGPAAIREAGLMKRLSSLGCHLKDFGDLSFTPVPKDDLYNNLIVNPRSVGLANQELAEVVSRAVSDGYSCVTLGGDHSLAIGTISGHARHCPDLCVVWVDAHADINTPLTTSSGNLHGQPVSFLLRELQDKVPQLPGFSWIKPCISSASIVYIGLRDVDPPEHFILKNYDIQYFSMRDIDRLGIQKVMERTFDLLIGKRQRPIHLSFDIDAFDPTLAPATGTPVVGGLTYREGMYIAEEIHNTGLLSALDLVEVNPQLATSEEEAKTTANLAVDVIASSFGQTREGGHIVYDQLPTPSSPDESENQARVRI
Nature of the assay: in vitro enzyme assay to detect the production of urea directly proportional to the activity of Arginase II. Note: in the data most compounds retested in dose-response had high values. The assay is classed as functional. To be noted: 33.3 µM.

In assay [6] the target is T3, Proteasome subunit beta (Trypanosoma cruzi) (UniProt O96673).
T3 sequence (whole entry): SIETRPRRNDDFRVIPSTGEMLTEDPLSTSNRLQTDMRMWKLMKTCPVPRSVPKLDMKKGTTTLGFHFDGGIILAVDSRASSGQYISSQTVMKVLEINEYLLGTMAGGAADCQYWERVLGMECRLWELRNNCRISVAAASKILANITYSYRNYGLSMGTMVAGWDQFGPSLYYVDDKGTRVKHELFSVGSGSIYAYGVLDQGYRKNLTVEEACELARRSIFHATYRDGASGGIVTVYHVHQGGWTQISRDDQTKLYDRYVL
Nature of the assay: Trypanosoma cruzi proteasome chymotrypsin-like activity (TcProtChymo) assay. Note: in the data most compounds retested in dose-response had high values. The assay is classed as functional. Conditions: 9.37 µM.

For a further assay, the species on record is Homo sapiens. Nature of the assay: To identify inhibition of the IFN signalling (Jak-Stat) pathway via expression of an eGFP reporter gene under the control of an IFN-stimulated response element (ISRE) containing MxA promoter. Type of assay: functional. To be noted: 30 µM. Background: A reporter such as luciferase makes a cellular process visible.
Assay [7] deals with T4, Tyrosyl-tRNA synthetase, putative (Trypanosoma cruzi (strain CL Brener)) (UniProt Q4DSP6).
T4 sequence (whole entry): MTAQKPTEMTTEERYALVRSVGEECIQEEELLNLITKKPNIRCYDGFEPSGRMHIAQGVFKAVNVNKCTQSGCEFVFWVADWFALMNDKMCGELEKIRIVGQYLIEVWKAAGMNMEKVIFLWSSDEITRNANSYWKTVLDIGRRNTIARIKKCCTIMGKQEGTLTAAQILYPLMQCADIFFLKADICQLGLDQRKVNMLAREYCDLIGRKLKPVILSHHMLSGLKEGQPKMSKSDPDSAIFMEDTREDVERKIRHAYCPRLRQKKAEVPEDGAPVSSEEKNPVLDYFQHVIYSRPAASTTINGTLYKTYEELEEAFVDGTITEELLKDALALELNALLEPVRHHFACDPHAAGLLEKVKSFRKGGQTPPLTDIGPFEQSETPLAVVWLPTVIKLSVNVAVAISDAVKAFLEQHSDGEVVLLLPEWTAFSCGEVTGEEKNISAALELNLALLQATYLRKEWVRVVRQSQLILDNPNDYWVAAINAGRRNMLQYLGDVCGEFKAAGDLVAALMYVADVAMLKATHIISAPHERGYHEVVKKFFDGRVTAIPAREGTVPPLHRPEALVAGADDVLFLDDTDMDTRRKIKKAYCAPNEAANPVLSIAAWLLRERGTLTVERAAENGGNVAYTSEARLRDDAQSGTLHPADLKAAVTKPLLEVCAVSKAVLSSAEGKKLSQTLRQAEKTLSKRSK
Nature of the assay: Trypanosoma cruzi tyrosyl tRNA synthetase (TcYRS) _High Tyrosine SOP. Note: in the data most compounds retested in dose-response had high values. Conditions: 30 µM. The assay is classed as functional.

Assay [8] has as its target T4, Tyrosyl-tRNA synthetase, putative (Trypanosoma cruzi (strain CL Brener)). Nature of the assay: Trypanosoma cruzi tyrosyl tRNA synthetase (TcYRS) SOP. The assay is classed as functional. To be noted: 30 µM.
For assay [9], the target named is Chromo domain-containing protein 1 (Saccharomyces cerevisiae (strain ATCC 204508 / S288c) (Baker's yeast)) (UniProt P32657). Nature of the assay: ScCHD-1 Enzyme Inhibition Assay. Note: in the data most compounds retested in dose-response had high values. Type of assay: functional. To be noted: 30 µM.
Sequence of Chromo domain-containing protein 1 (Saccharomyces cerevisiae (strain ATCC 204508 / S288c) (Baker's yeast)) (P32657 whole entry, the tested form may be a part): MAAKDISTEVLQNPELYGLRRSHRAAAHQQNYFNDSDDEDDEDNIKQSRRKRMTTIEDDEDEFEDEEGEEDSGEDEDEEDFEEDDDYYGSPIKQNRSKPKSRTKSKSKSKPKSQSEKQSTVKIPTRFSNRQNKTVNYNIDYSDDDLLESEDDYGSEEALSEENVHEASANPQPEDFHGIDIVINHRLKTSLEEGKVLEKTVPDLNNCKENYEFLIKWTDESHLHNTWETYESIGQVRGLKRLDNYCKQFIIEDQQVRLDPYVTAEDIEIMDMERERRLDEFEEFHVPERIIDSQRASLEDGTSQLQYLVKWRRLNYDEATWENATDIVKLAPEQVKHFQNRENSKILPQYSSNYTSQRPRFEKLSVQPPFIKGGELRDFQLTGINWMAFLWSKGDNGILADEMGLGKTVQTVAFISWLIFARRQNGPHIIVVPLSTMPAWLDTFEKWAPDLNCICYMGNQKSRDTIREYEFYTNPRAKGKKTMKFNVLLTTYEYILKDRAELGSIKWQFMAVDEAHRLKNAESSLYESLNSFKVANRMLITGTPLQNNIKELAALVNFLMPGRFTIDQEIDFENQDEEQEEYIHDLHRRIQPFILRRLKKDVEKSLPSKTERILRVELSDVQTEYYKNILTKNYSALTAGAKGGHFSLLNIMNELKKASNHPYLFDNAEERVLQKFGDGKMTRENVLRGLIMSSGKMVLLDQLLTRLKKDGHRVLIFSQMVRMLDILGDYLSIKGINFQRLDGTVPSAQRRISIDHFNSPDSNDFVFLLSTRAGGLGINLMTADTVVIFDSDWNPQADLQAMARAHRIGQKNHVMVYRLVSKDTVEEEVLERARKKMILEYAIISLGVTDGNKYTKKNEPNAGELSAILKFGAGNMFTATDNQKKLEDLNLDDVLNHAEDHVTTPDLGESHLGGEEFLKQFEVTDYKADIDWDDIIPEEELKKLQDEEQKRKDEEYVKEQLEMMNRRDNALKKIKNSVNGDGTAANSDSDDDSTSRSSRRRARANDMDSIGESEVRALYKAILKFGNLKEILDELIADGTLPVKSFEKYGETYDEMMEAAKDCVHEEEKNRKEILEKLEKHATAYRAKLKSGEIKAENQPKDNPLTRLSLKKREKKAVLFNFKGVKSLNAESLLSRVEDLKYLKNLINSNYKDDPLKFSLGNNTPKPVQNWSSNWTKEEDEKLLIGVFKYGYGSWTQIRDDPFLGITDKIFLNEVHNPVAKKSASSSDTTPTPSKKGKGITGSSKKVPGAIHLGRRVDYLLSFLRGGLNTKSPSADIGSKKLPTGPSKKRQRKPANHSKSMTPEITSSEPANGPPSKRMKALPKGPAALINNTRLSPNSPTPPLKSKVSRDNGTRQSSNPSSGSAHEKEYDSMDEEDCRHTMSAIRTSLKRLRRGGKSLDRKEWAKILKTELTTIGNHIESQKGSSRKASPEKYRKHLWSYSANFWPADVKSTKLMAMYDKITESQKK

For part of these data: Results with a measured potency or affinity are listed apart.

Sequence of Protein translocase subunit SecA (Escherichia coli (strain K12)) (P10408 whole entry): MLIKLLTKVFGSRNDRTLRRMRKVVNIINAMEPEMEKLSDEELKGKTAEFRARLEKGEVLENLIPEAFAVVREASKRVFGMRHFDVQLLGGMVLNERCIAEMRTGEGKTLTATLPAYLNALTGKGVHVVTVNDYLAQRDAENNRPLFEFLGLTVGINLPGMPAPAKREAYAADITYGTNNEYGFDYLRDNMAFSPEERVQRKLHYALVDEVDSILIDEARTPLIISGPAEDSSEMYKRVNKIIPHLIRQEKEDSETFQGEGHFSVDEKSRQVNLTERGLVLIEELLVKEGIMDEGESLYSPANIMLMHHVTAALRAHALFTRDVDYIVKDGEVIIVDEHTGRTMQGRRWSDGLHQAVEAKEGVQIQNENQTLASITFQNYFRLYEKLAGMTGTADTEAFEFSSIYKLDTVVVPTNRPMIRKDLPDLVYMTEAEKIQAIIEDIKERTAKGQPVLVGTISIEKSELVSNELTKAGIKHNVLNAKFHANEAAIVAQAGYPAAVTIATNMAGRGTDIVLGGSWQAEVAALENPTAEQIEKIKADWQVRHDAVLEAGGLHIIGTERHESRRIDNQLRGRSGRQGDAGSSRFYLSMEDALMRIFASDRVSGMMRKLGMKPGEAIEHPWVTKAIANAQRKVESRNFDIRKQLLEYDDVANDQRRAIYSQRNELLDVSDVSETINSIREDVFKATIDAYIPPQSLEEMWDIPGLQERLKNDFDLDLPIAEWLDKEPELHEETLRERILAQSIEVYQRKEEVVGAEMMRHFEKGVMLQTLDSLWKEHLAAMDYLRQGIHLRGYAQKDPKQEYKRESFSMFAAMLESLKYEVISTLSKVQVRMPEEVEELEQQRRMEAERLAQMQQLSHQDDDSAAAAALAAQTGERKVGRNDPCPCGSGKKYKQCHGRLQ
Sequence of Sialic acid-binding Ig-like lectin 9 (Homo sapiens) (Q9Y336 whole entry): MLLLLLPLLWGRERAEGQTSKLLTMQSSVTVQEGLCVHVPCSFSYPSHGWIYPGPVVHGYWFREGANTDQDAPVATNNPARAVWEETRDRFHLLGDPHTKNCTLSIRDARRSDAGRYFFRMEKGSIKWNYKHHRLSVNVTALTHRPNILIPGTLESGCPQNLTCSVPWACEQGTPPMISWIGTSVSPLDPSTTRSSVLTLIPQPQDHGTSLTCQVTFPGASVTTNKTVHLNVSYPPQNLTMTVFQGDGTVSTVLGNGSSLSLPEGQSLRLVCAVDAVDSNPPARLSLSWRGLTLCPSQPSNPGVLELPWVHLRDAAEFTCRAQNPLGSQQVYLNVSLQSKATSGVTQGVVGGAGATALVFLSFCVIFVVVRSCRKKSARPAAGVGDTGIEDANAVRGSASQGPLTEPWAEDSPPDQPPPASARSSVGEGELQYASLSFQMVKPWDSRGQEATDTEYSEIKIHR

As to `CC(C(=O)N1CCCN(Cc2ccc(C#N)cc2)CC1)n1ccnc1` (centres undefined), the Percent Effect in assay [1] is -3.9%; in assay [2], 15.8%; in [3], -24.4%; in [4], -5.95%; in the assay on Trypanosoma cruzi, -6.01%; in assay [5], 1.15%. For the same compound, the Percent Effect was 17.2% in [6]; 29.1% in the assay filed under Homo sapiens; 4.41% in assay [7]; 12.2% in [8]; -7.57% in assay [9].
Consider `Cc1nn(C)c(C)c1CC(=O)N1CCC(Nc2cccnn2)CC1`, for which the Percent Effect is -5.77% in [1]; -13.2% in [2]; -1.31% in assay [3]; -4.49% in assay [4]; 9.59% in the assay with Trypanosoma cruzi; -1.92% in [5]. Moreover, the Percent Effect in assay [6] is 5.85%; in the assay filed under Homo sapiens it was 9.42%; in assay [7], 5.39%; in assay [8], 9.76%; in assay [9], -11.7%.
As to `O=C(c1csc(Br)c1)N1CCCC(n2ccnc2)C1` (centres undefined), the Percent Effect in [1] was -3.43%; in assay [2] it was 11.4%; in assay [3], -1.54%; in assay [4], -8.98%; in the assay on Trypanosoma cruzi it was 2.56%; in assay [5], -5.38%. Further, the Percent Effect in [6] was 2.74%; in the assay filed under Homo sapiens, -8.54%; in [7], 2.08%; in assay [8], 12.7%; in assay [9], 54.1%.
As to `CCn1nc2c(cc1=O)CN(Cc1nc3ccccc3c(=O)[nH]1)CC2`, the Percent Effect in assay [1] was -5.88%; in [2] it was 5.48%; in [3], -24.8%; in [4] it was -1.63%; with Trypanosoma cruzi it was -1.57%; in assay [5], -1.36%. In addition, the Percent Effect is 18.3% in assay [6]; 10.3% in the assay filed under Homo sapiens; 6.45% in assay [7]; 10% in [8]; -4.67% in [9].
Turning to `CCS(=O)(=O)N1CCc2c(CN(C)Cc3ccco3)cncc2C1`, the Percent Effect in assay [1] is -1.78%; in assay [2], -2.67%; in assay [3] it was 2.28%; in assay [4], 4.22%; in the assay with Trypanosoma cruzi, -3.86%; in assay [5], -1.61%. Further, the Percent Effect is 11.3% in [6]; -0.516% in the assay filed under Homo sapiens; -2.08% in assay [7]; 5% in assay [8]; -3.58% in assay [9].
On to `CCN(CC)c1ccc(C(=O)N(C)Cc2c(C)noc2C)cn1`, for which the Percent Effect is -4.04% in assay [1]; 10.5% in [2]; -4.84% in assay [3]; -2.69% in assay [4]; -7% in the assay on Trypanosoma cruzi; 10.1% in [5]. Moreover, the Percent Effect in assay [6] is -5.84%; in the assay listed under Homo sapiens, 10.8%; in assay [7], 3.45%; in assay [8] it was 11.1%; in assay [9], -1.15%.
Consider `Cc1ccccc1CN1CCC2(COCc3cnc(N(C)C)nc32)C1` (centres undefined), for which the Percent Effect in [1] was -1.75%; in assay [2], 2.74%; in assay [3], -2.35%; in [4] it was 15.2%; in the assay with Trypanosoma cruzi, 8.73%; in [5] it was -2%. Also, the Percent Effect is 8.65% in [6]; 19.6% in the assay listed under Homo sapiens; 9.38% in assay [7]; 13.6% in assay [8]; -2.3% in [9].
Take `O=C(COc1ccc2c(c1)CCC2)N1CCOCC1c1ncon1` (centres undefined): the Percent Effect was -2.91% in [1]; 2.7% in [2]; -3.96% in assay [3]; -4.39% in assay [4]; -4.62% in the assay on Trypanosoma cruzi; 1.2% in assay [5]. The Percent Effect in [6] was -1.62%; in the assay filed under Homo sapiens, 13.6%; in [7], 4.43%; in [8], 6.17%; in assay [9], -2.72%.
On to `CCc1c(C(=O)N2CCCN(C(C)=O)CC2)cnn1C(C)(C)C`, for which the Percent Effect in assay [1] is -5.01%; in assay [2], 23.7%; in [3], -6.43%; in [4] it was 9.75%; in the assay on Trypanosoma cruzi, 3.27%; in assay [5], 1.08%. The Percent Effect in assay [6] is 6.68%; in the assay listed under Homo sapiens it was -2.15%; in assay [7], 7.39%; in [8], 25.9%; in assay [9], -9.24%.

The values above are taken from ChEMBL document CHEMBL3988442, “University of Dundee, Small-Polar-MMV Screening Library” (2021).
